Assay [1] in a line: Human pregnane X receptor (PXR) small molecule agonists, qHTS cell viability counter screen (AID 1346977). Note: % is set by controls: 0 for no effect and ±100 for the full control effect; nearly all actives have a fitted effect of over 50% in size. In outline: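 Measures live-cell protease fluorescence (CellTiter-Fluor) in PXR-Luc HepG2 cells treated 24hr with compounds at 37C. Cells had 5hr to attach before pin transfer of DMSO solutions.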
A general note: qHTS replaces the single test concentration by a dilution series.

Assay [2] can be described thus: Caspase-3/7 induction in HepG2 cells by small molecules, qHTS assay (AID 1346978). Note: % is set by controls: 0 for no effect and ±100 for the full control effect; nearly all actives have a fitted effect of over 15% in size. In outline: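 Wild-type HepG2 cells (2,000/well) were settled 5 h at 37 C, 5% CO2, then exposed to compounds in DMSO for 17 h. Caspase-3/7 activity was read by luminescence 30 min after adding Caspase-Glo 3/7 reagent at room temperature.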
A short description of assay [3]: Caspase-3/7 induction in CHO-K1 cells by small molecules, qHTS cell viability counter screen (AID 1346979). Note: nearly all actives have a fitted effect of over 35% in size. Note: potency is the fitted concentration of half-maximal effect. In outline: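 In the same wells as the caspase read, viability of compound-treated wild-type CHO-K1 cells was assessed using CellTiter-Fluor, added after 16hr at 37C and measured by fluorescence following 1hr further incubation.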
Assay [4] is described as follows: Caspase-3/7 induction in HepG2 cells by small molecules, qHTS cell viability counter screen (AID 1346981). Note: series mostly up to about 92 µM; % is set by controls: 0 for no effect and ±100 for the full control effect; nearly all actives have a fitted effect of over 30% in size. The method in brief: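 CellTiter-Fluor fluorescence measured viability in the same wells used for Caspase-Glo 3/7. HepG2 (wild type) at 2,000 cells/well were pre-incubated 5 hr, dosed, and given reagent at 16 hr, with 1 hr further at 37C.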
Assay [5] deals with Nuclear receptor subfamily 1 group I member 2 (Homo sapiens) (UniProt O75469). Kind of assay: Human pregnane X receptor (PXR) small molecule agonists, qHTS assay (AID 1346982). For activation: % is set by controls: 0 for no effect and ±100 for the full control effect. Note: nearly all actives have a fitted effect of over 35% in size. Note: potency is the fitted concentration of half-maximal effect. The method in brief: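 Agonist mode: luminescence from ONE-Glo after 24 h compound exposure at 37C in HepG2 cells carrying hPXR-responsive CYP3A4 luciferase, plated in charcoal-stripped serum medium 5 h beforehand.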
Chain of Nuclear receptor subfamily 1 group I member 2 (Homo sapiens) (O75469 whole entry, looked up): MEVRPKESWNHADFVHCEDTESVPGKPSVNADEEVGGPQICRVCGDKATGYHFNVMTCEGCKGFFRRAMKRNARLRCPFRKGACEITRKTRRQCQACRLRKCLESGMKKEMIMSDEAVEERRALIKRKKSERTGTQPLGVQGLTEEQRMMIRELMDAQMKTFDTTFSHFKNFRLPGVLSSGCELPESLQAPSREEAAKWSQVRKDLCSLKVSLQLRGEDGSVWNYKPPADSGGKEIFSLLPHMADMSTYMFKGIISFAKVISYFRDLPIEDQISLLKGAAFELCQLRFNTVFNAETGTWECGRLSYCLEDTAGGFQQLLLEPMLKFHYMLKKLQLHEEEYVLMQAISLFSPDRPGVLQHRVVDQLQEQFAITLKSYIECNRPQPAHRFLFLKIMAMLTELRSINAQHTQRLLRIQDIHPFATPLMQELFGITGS

In assay [6] the target is Nuclear receptor subfamily 1 group I member 2 (Rattus norvegicus) (UniProt Q9R1A7). Nature of the assay: Rat pregnane X receptor (rPXR) activation by small molecules, qHTS assay (AID 1346983). For max activation: % is set by controls: 0 for no effect and ±100 for the full control effect. Note: nearly all actives have a fitted effect of over 20% in size. Note: potency is the fitted concentration of half-maximal effect. To be noted: rPXR luciferase reporter cells, One-Glo luminescence, 24 h; max activation: stronger effect = higher value. The method in brief: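 Cell-based rPXR luciferase reporter assay, 2,000 cells per well, rested 5hr at 37 C before compound addition in DMSO, then 24 hr at 37 C. One-Glo reagent was added and luminescence read after 30 min at room temperature.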
Chain of Nuclear receptor subfamily 1 group I member 2 (Rattus norvegicus) (Q9R1A7 whole entry, looked up): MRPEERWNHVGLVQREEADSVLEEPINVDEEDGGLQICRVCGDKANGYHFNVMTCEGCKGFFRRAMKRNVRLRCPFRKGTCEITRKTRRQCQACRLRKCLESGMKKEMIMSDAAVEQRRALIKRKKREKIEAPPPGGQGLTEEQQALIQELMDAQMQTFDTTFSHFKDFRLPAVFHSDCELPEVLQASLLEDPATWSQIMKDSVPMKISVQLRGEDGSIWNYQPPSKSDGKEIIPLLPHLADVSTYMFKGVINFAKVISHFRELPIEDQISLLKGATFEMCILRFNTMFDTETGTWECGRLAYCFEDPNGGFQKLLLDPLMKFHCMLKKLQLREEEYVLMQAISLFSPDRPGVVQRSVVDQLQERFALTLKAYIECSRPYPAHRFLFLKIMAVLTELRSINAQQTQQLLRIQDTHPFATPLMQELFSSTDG

The target in assay [7] is Nuclear receptor subfamily 1 group I member 2 (Homo sapiens) (UniProt O75469). Nature of the assay: Human pregnane X receptor (PXR) activation by small molecules, qHTS assay (AID 1346985). Note: % is set by controls: 0 for no effect and ±100 for the full control effect; nearly all actives have a fitted effect of over 40% in size. The method in brief:
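DPX-2 cells (HepG2 co-transfected with a PXR response element and a CYP3A4-promoter luciferase construct) were seeded at 2,000 per well, rested 5 hr at 37C, then exposed to DMSO-dissolved compounds for 24 hr. Activation was read as luciferase luminescence.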

The target of assay [8] is Cytochrome P450 2D6 (Homo sapiens) (UniProt P10635). Kind of assay: Cytochrome P450 Family 2 Subfamily D Member 6 (CYP2D6) small molecule antagonists: luciferase reporter qHTS assay (AID 1671196). Note: nearly all actives have a fitted effect of over 50% in size. Note: potency is the fitted concentration of half-maximal effect. In outline:
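CYP2D6 activity was followed as luminescence from its luciferin product after a 1 h NADPH-driven reaction at room temperature. Enzyme-substrate mix and compound were pre-incubated for 10 min, and the signal was read 20 min after adding detection reagent.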

For assay [9], the target named is Cytochrome P450 2C19 (Homo sapiens) (UniProt P33261). Nature of the assay: Cytochrome P450 Family 2 Subfamily C Member 19 (CYP2C19) small molecule antagonists: luciferase reporter qHTS assay (AID 1671197). Note: nearly all actives have a fitted effect of over 65% in size. Note: potency is the fitted concentration of half-maximal effect. The method in brief: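 P450-Glo CYP2C19 screening system; proluciferin substrate; DMSO compound stocks; 10 min RT preincubation; NADPH regeneration, 1 h at 37C; luciferin detection reagent, 20 min RT; luminescence as RLU.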
Chain of Cytochrome P450 2C19 (Homo sapiens) (P33261 whole entry, looked up): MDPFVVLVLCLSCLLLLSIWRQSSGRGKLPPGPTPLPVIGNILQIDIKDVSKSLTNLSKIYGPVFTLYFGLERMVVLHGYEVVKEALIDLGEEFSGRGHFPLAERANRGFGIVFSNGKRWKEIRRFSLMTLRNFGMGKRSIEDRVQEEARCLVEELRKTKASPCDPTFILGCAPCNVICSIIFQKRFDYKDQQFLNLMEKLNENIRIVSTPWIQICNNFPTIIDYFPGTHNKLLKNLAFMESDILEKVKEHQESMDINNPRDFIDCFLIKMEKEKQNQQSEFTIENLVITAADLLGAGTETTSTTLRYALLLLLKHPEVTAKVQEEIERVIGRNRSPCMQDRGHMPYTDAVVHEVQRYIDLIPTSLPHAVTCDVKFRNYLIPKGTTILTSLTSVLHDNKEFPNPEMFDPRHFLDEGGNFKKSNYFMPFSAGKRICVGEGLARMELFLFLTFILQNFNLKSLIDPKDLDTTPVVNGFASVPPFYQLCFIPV
Background: Reporter assays use an easily measured gene product as a stand-in for the process of interest.

Assay [10] addresses Cytochrome P450 2C9 (Homo sapiens) (UniProt P11712). Kind of assay: Cytochrome P450 Family 2 Subfamily C Member 9 (CYP2C9) small molecule antagonists: luciferase reporter qHTS assay (AID 1671198). Note: nearly all actives have a fitted effect of over 50% in size. Note: potency is the fitted concentration of half-maximal effect. In outline:
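CYP2C9 activity was measured with a P450-Glo proluciferin substrate. Enzyme–substrate mix was held with compound for 10 min at room temperature, then NADPH regeneration solution was added for 1 h at 37C. Luciferin product was read as luminescence.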

The target in assay [11] is Cytochrome P450 1A2 (Homo sapiens) (UniProt P05177). Kind of assay: Cytochrome P450 Family 1 Subfamily A Member 2 (CYP1A2) small molecule antagonists: luciferase reporter qHTS assay (AID 1671199). Note: nearly all actives have a fitted effect of over 50% in size. Note: potency is the fitted concentration of half-maximal effect. The method in brief: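 Luminescence from luciferin formed by CYP1A2 from a proluciferin substrate, read 20 min after detection reagent. Compound was pre-incubated 10 min with enzyme-substrate, and reaction started with NADPH regeneration solution for 1 h at room temperature; furafylline control.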
Chain of Cytochrome P450 1A2 (Homo sapiens) (P05177 whole entry, looked up): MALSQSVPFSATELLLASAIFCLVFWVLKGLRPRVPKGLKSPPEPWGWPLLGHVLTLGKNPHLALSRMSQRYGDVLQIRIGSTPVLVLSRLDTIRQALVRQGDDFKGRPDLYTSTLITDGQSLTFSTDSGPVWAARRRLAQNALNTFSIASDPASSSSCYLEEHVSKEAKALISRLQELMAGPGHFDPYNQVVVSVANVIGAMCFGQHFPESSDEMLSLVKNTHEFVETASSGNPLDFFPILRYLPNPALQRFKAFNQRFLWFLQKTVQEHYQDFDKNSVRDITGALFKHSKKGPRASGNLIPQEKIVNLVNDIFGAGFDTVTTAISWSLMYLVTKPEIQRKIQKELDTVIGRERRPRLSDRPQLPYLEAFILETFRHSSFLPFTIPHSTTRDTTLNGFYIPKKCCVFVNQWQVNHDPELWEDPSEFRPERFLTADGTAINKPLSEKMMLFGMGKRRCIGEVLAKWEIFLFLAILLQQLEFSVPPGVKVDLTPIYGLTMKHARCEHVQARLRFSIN

For assay [12], the target named is Cytochrome P450 3A4 (Homo sapiens) (UniProt P08684). Nature of the assay: Cytochrome P450 Family 3 Subfamily A Member 4 (CYP3A4) small molecule antagonists: luciferase reporter qHTS assay (AID 1671201). In outline:
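Inhibition of CYP3A4 is measured as loss of light: the enzyme converts a proluciferin substrate to luciferin, detected luminescently. Reaction ran 1 h at room temperature with NADPH regeneration after a 10 min compound preincubation.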

Assay [13] can be described thus: Caspase-3/7 induction in CHO-K1 cells by small molecules, qHTS assay (AID 1346980). Note: % is set by controls: 0 for no effect and ±100 for the full control effect; nearly all actives have a fitted effect of over 15% in size. In outline: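 Wild-type cells were seeded at 1,500 per well and settled 5 hr at 37 C, 5% CO2, then exposed to DMSO-dissolved compounds for 17 hr. Caspase-Glo 3/7 reagent was added, and luminescence was read after 30min at room temperature.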
Assay [14] concerns the target Voltage-gated inwardly rectifying potassium channel KCNH2 (Homo sapiens) (UniProt Q12809). Nature of the assay: Human Ether-a-go-go-Related Gene (hERG) channel small molecule antagonists: fluorescence cell-based qHTS assay (AID 1671200). The method in brief:
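Quantitative HTS in hERG-U2OS cells: thallium entry through the channel reports activity, read as continuous 480/540 nm fluorescence over 2 min after stimulus addition.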
In general terms: Block of hERG is tested as a sign of cardiac risk.

For assay [15], the target named is Nuclear receptor subfamily 1 group I member 2 (Homo sapiens) (UniProt O75469). Nature of the assay: CYP3A4 induction through human pregnane X receptor (PXR) by small molecules, qHTS assay (AID 1346984). Note: potency is the fitted concentration of half-maximal effect; nearly all actives have a fitted effect of over 40% in size. In outline: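 Read-out is luminescence after One-Glo addition, following a 3 hr, 37C incubation with Luciferin-IPA CYP3A4 substrate (3uM final). Before that, compounds were on DPX-2 cells (HepG2 co-transfected with PXR element plus CYP3A4-promoter luciferase) for 24 hr at 37C.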

A number with no mark means an inactive call. Records with an inconclusive call do not appear. Activity calls are given as the source filed them. Calls come from the whole dose curve; as a rule, active = well fitted curve in the direction sought with a large enough effect in the repeat runs; inconclusive = weak or mixed curves; inactive = no such curve, though single readings can be large; an effect the other way counts as inactive or inconclusive.

Chain of Cytochrome P450 2D6 (Homo sapiens) (P10635 whole entry, looked up): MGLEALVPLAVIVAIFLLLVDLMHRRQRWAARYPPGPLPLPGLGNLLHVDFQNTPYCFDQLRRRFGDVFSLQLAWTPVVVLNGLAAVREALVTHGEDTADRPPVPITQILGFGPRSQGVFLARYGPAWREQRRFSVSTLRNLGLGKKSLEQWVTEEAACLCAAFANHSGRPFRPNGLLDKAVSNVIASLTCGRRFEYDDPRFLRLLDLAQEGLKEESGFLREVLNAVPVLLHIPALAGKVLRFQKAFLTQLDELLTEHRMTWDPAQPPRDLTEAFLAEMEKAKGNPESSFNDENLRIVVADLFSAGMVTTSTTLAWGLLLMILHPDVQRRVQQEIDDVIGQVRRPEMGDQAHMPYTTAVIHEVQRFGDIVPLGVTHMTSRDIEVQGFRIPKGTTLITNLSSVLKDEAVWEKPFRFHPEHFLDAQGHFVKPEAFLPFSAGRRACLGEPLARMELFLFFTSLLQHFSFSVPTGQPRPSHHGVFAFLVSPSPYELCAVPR
Chain of Voltage-gated inwardly rectifying potassium channel KCNH2 (Homo sapiens) (Q12809 whole entry, looked up): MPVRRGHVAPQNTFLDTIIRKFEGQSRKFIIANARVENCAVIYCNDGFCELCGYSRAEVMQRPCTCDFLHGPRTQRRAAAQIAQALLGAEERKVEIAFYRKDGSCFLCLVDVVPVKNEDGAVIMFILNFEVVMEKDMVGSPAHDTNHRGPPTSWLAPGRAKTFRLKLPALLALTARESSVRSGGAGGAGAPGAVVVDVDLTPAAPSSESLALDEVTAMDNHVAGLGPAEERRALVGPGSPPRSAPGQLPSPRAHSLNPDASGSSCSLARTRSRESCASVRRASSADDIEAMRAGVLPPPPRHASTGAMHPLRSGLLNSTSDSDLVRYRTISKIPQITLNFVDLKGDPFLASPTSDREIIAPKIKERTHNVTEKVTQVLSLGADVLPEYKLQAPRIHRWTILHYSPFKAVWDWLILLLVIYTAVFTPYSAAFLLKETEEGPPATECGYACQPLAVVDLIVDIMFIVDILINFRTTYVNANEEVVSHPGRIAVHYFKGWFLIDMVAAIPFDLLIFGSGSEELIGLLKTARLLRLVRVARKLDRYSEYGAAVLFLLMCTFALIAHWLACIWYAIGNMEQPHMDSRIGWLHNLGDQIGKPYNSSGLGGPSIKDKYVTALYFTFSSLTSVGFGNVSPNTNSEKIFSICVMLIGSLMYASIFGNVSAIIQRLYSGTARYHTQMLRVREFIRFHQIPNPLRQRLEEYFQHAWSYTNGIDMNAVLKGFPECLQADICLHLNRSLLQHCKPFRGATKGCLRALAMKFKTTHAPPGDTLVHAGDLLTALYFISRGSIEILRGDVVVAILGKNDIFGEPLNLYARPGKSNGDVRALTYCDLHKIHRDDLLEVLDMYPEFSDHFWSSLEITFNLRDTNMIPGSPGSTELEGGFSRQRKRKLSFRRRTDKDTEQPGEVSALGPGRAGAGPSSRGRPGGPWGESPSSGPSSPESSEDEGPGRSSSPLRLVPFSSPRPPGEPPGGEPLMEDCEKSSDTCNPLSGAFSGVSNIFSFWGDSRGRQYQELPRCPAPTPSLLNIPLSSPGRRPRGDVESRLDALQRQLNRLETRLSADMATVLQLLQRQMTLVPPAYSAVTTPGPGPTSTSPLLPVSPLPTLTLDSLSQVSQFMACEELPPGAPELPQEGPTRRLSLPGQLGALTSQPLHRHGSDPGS
Chain of Cytochrome P450 3A4 (Homo sapiens) (P08684 whole entry, looked up): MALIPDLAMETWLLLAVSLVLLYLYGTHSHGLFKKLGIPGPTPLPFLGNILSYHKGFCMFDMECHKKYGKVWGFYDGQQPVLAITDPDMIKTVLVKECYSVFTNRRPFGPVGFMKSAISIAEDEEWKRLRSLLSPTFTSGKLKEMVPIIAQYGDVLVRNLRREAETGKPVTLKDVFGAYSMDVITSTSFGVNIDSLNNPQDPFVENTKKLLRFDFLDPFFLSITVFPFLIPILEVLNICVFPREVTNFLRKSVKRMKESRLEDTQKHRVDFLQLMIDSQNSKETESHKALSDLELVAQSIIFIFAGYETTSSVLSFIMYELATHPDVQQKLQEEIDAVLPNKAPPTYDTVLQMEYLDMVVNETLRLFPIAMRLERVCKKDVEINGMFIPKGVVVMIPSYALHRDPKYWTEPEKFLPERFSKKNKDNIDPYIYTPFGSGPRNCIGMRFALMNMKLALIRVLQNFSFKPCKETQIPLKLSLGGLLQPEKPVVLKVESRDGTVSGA
Chain of Cytochrome P450 2C9 (Homo sapiens) (P11712 whole entry, looked up): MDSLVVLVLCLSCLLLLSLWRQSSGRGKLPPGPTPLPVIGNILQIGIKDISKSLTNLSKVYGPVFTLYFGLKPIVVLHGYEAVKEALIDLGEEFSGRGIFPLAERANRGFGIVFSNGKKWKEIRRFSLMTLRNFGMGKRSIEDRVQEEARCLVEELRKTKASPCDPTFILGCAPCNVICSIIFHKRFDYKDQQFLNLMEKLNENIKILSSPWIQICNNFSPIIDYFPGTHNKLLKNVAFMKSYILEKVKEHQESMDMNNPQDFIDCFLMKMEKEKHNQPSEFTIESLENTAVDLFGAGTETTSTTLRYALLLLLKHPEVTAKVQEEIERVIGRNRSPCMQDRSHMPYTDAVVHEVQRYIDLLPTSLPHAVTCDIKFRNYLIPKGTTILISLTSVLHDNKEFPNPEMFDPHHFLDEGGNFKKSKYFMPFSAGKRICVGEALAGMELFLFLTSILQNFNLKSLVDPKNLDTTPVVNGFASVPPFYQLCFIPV

As to `CC(CN(C)C)C(C)(O)Cc1ccc(Cl)cc1` (stereo not given), the Potency entry in [1], in assay [2], in [3], in assay [4], in assay [5] and in assay [7] was “inactive” throughout. The Potency result in assay [9], in assay [10], in [11] and in [12] was “inactive” each time. Also, the max activation in assay [6] was -1.26%. Besides, the Potency in assay [8] is 6.17 µM (active).

For the compound `CCCCCCCC/C=C\CCCCCCCCCCCC(=O)O`, the Potency entry in assay [1], in [2], in [3], in [13], in assay [5] and in [8] was “inactive” each time. Besides, the Potency result in assay [9], in assay [10], in assay [11], in assay [14] and in [12] was “inactive” in each case.

Regarding `O=C1Cc2cc(Cl)ccc2N1`, the Potency entry in assay [1], in assay [2], in [3], in [13], in assay [5] and in [8] was “inactive” throughout. Besides, the Potency result in assay [14] and in assay [12] was “inactive” throughout. In addition, the values for the Potency in [10] and in assay [11] were 17.4 µM (active) and 11 µM (active), respectively.

As for `O=C(Cn1ccnc1[N+](=O)[O-])NCCO`, the Potency entry in assay [1], in [2], in assay [3], in assay [4], in assay [5] and in assay [8] was “inactive” throughout. Besides, the Potency entry in assay [9], in assay [10], in [11], in assay [14] and in assay [12] was “inactive” in each case.

On to `Cc1ccc(CO)cc1`, for which the Potency result in [1], in [2], in assay [3], in assay [4], in assay [5] and in assay [8] was “inactive” in each case. Also, the Potency result in [9], in assay [10], in [14] and in assay [12] was “inactive” each time. The Potency in assay [11] is 32.1 µM (active).

Consider `Cc1ccccc1S`, for which the Potency entry in [1], in assay [2], in [3], in assay [13], in assay [4] and in [14] was “inactive” in each case. In [12], the Potency entry was “inactive”. For the same compound, the figures for the Potency in assay [8], in assay [10] and in [11] were 28.5 µM (active), 45.2 µM (active) and 50.7 µM (active), respectively.

In the case of `CC(=O)c1ccc([N+](=O)[O-])cc1`, the Potency entry in assay [1], in [2], in assay [3], in [13], in assay [4] and in assay [10] was “inactive” throughout. Further, the Potency entry in [14] and in assay [12] was “inactive” each time. In addition, the values for the Potency in assay [9] and in assay [11] were 63.4 µM (active) and 40 µM (active), respectively.

In the case of `CC(C)C(O)(c1ccc(OC(F)(F)F)cc1)c1cncnc1` (stereo not given), the Potency result in assay [1], in assay [2], in assay [3], in assay [13], in assay [4] and in [14] was “inactive” each time.

Consider `CC(C)=CCC/C(C)=C/CC/C(C)=C/C(=O)OCC(=O)[C@@]1(O)CC[C@H]2[C@@H]3CCC4=CC(=O)C=C[C@]4(C)[C@H]3[C@@H](O)C[C@@]21C`, for which the Potency result in [1], in assay [2], in assay [13], in [11] and in assay [14] was “inactive” throughout. The Potency in assay [3] is 18.8 µM (active); in assay [5], 1.88 µM (active); in [9], 7.76 µM (active); in assay [10], 3.89 µM (active).

Take `CC(C)=CCC1C(=O)N(c2ccccc2)N(c2ccccc2)C1=O`: the Potency result in assay [1], in assay [2], in [3], in assay [13], in [8] and in assay [14] was “inactive” in each case. In addition, the Potency in assay [5] is 29.8 µM (active); in assay [6], 28.2 µM (active); in assay [15] it was 5.01 µM (active); in [9] it was 27.5 µM (active).

(Values after PubChem BioAssay (Tox21).)
